# Results taken from PubChem BioAssay (NCATS).
# Inconclusive results are not listed. Where a call stands in place of a potency, no number is given. Calls of active or inactive are those of the source. Unless noted, calls follow the shape of the dose curve; as a rule, active = well fitted curve in the direction sought with a large enough effect; inconclusive = small, poorly fitted or top-dose-only effect, or another doubt; inactive = no such curve, though single readings can be large; an effect the other way counts as inactive or inconclusive.
# What was measured:
# [1] = target: Guanine nucleotide-binding protein G(i) subunit alpha-1 (Homo sapiens) (UniProt P63096); experiment: qHTS Assay for Inhibitors of RGS12 GoLoco Motif Activity (Green Fluorophore) (AID 879);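 also: negative values mean loss of peptide binding seen as reduced polarization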
# How it was run: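 A drop in FITC polarization marked displacement of the FITC-tagged RGS12 GoLoco peptide (10 nM) from Gαi1 (50 nM). Compounds were incubated 10 min at room temperature in Tris pH 7.5 buffer containing 150 mM NaCl, 0.1 mM GDP and 0.05% NP40; unlabeled peptide titration served as control.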
# [2] = target: Cytochrome P450 3A4 (Homo sapiens) (UniProt P08684); experiment: qHTS Assay for Inhibitors and Substrates of Cytochrome P450 3A4 (AID 884); also: potency is read from the fitted curve at half-maximal effect; nearly all actives have a fitted effect of over 50% in size
# How it was run: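 Luminescent readout of luciferin produced by CYP3A4 (20 nM) dealkylation of Luciferin-PPXE, 25 uM (its KM). NADPH-driven reaction ran 60 min at RT after 10 min compound preincubation; data scaled to 57 uM ketoconazole as 100% inhibition.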
# [3] = target: Cytochrome P450 3A4 (Homo sapiens) (UniProt P08684); experiment: qHTS Assay for Activators of Cytochrome P450 3A4 (AID 885); also: nearly all actives have a fitted effect of over 65% in size
# How it was run: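 Luminescent readout of luciferin formed from 25 uM Luciferin-PPXE (KM level) by 20 nM CYP3A4 in 200 mM KPO4, with 60 min NADPH-driven reaction at room temperature after 10 min compound exposure. Ketoconazole (57 uM) defined 100% inhibition.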
# [4] = target: Cytochrome P450 2C9 (Homo sapiens) (UniProt P11712); experiment: qHTS Assay for Inhibitors and Substrates of Cytochrome P450 2C9 (AID 883); also: nearly all actives have a fitted effect of over 60% in size
# How it was run: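 A luminogenic readout tracked human CYP2C9 (10nM) converting deoxyluciferin (100uM, at KM) in 25mM KPO4 during 60 min at 37C with regenerated NADPH. Values normalized to 57uM sulphaphenazole as complete inhibition.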
# [5] = qHTS Assay for Identification of Small Molecule Antagonists for NFkB Signaling Pathway (AID 895; active = well fitted inhibition curve with a large enough effect in the signal ratio, with a control signal flat, not every such curve was filed as active; the % refers to the signal ratio)
# How it was run: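 NFkB-bla ME-180 cervical carcinoma cells with beta-lactamase reporter under NFkB response element; compounds added, then TNF alpha at 10 pM final (EC50), 5 h at 37 C. LiveBLAzer substrate 2 h, room temperature; emission 460/530 nm at 405 nm excitation.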
# Cytochrome P450 3A4 (Homo sapiens), sequence (P08684 whole entry, looked up): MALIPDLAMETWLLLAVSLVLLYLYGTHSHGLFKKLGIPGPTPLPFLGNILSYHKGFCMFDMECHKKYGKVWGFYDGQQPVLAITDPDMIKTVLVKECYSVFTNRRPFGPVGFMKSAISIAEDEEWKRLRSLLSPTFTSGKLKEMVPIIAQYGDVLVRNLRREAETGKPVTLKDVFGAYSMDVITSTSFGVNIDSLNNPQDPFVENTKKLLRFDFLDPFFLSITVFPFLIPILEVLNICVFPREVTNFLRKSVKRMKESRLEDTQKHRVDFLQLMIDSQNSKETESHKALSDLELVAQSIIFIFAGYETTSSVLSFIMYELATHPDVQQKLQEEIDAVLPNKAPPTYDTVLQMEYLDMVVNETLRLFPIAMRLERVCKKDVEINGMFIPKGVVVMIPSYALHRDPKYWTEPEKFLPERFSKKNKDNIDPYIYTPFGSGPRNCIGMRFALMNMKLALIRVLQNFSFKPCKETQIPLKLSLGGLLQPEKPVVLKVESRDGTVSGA
# Guanine nucleotide-binding protein G(i) subunit alpha-1 (Homo sapiens), sequence (P63096 whole entry, looked up): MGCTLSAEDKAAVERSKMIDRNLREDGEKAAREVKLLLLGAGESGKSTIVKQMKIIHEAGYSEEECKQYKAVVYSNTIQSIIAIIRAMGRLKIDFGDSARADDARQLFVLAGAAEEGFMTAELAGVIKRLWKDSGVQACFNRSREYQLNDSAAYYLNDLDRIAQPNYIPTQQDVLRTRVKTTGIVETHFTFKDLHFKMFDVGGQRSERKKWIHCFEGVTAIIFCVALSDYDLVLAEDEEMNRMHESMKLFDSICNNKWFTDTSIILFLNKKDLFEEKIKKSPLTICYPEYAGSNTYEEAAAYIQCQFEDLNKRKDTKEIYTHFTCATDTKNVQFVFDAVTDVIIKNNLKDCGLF
# Cytochrome P450 2C9 (Homo sapiens), sequence (P11712 whole entry, looked up): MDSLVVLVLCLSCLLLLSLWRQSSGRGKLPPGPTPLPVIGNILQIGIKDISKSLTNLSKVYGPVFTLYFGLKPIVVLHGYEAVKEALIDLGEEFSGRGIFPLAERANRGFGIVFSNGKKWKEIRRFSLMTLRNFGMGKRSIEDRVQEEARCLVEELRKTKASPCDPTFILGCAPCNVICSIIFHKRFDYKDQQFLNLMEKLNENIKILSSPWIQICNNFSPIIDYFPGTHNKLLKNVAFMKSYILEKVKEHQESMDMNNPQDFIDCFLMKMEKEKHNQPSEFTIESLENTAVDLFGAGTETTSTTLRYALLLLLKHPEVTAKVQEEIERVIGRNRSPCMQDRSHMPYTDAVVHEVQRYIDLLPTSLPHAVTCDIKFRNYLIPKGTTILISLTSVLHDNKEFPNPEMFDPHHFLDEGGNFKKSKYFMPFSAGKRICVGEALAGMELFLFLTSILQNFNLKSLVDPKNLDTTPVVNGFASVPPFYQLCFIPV
compound,measurement,setting,value
C[N+]1(C)[C@@H]2CC[C@H]1CC(OC(=O)c1c[nH]c3ccccc13)C2 (stereo partly drawn),Potency,[1],inactive
same,Potency,[2],7.94 µM (active)
same,outcome,[3],inactive
CCCN(CCC)C1Cc2cc(OC)c(OC)cc2C1,Potency,[1],inactive
same,Potency,[4],inactive
same,Potency,[5],inactive
c1ccc2cc(CC3=NCCN3)ccc2c1,Potency,[1],inactive
NCCCP(=O)(O)O,Potency,[1],inactive
same,outcome,[3],inactive
Cc1[nH]c2ccc(O)cc2c1CCN,Potency,[1],inactive
same,outcome,[3],inactive
same,Potency,[5],inactive
CN(N=O)c1ccc(O)c(O)c1,Potency,[4],inactive
